Screening results deposited in PubChem BioAssay by Sanford-Burnham Center for Chemical Genomics.
PPC-1+TRAIL kill – compounds killing PPC-1 cancer cells with TRAIL present (potentiator screen, no TRAIL-free arm); cell killing (% activity), % at 4 µM or 5 µM; 220,000 tested, 0.41% active; PPC-1 cells + TRAIL, ATPLite viability luminescence; AID 1443;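 active means cell killing above 50% in the first pass at 4 µM, then a duplicate retest at 5 µM averaging 50% or more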;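 further: plate controls were cells with TRAIL plus DMSO for no effect and medium-only wells lacking cells for full effect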
C8 TRAIL sens – caspase-8 TRAIL sensitization; NB7+C8 cells + TRAIL, ATPlite viability luminescence; 360,000 tested, 1% active; AID 624354; inhibition (viability loss, TRAIL sensitization), % at 10 µM;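 active means compounds causing at least 50% loss of cell viability in the single-dose screen, relative to plate controls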
KKLEB cytotox – CF airway cell cytotoxicity counter-screen; AID 602141; activity change (cytotoxicity), % at 5 µM; 360,000 tested, 0.36% active; KKLEB CF airway cells viability, ATPlite luminescence, overnight; active compounds read low; cells stimulated with P. aeruginosa culture filtrate;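 active means corrected activity change at or below -50% at 5 µM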
CF NFkB block – cystic fibrosis NF-kB activation inhibition | KKLEB NF-kB-GFP reporter, PAF-induced, GFP fluorescence overnight | inhibition, % at 5 µM | 360,000 tested, 0.86% active | AID 588850;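 active means at least 50% inhibition at 5 µM, scaled per plate between neutral and stimulator controls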;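 further: PAF is a Pseudomonas aeruginosa culture filtrate used as stimulus; plate controls were PAF-stimulated DMSO wells for no effect and unstimulated DMSO wells for full effect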
Peg3 prom inh – Peg3 promoter activity inhibition. inhibition, % at 20 µM. HeLa PEG-Prom luciferase reporter, luminescence, overnight. 360,000 tested, 1.7% active. AID 588405;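 active means inhibition of at least 50% at 20 µM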
HIF-2a inh – inhibitors of HIF-2a; 786-0 RCC cells HIF-2a reporter, luciferase luminescence, overnight; inhibition, % at 18.8 µM; 360,000 tested, 0.72% active;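 active means inhibition of the luminescence signal of 40% or more relative to plate controls, in a single-dose primary screen at 18.75 µM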
Mdm2 MdmX conf – Mdm2/MdmX (human) interaction inhibition, confirmed. shares compounds with HIF-2a inh. SaOS-2 split-luciferase Mdm2/MdmX complementation, luminescence. inhibition, % at 8 µM. 740 tested, 99% active. AID 504601;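 active means mean inhibition of the luminescence signal across two replicates at or above 26 percent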
HIF-2a conf – confirmation of HIF-2a inhibitors | shares compounds with HIF-2a inh | 786-0 RCC cells, HIF-2a luciferase reporter luminescence, overnight | inhibition, % at 18.8 µM | 1,800 tested, 56% active;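 active means mean inhibition across four replicates of at least 40 percent at the single tested concentration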
HIF-1a cs – counter-screen for HIF-2a inhibitors: HIF-1a inhibition in MiaPaCa-2 cells; shares compounds with HIF-2a inh; MiaPaCa-2 HIF-1a luciferase reporter, desferoxamine, overnight; inhibition, % at 18.8 µM; 1,800 tested, 72% active;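 active means mean inhibition of the reporter signal across four replicates at the single tested dose of 50% or more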
Numbers without * were called inactive; / = no result given. The list is not random: actives were taken first. Their share in the collection is about 3.1%.

SMILES	PPC-1+TRAIL kill	C8 TRAIL sens	KKLEB cytotox	CF NFkB block	Peg3 prom inh	HIF-2a inh	HIF-2a conf	HIF-1a cs	others
Cn1nnnc1Sc1ncnc2scc(-c3ccc([N+](=O)[O-])cc3)c12	/	28	-63*	71*	102*	92*	97*	100*	Mdm2 MdmX conf=103*
NCCCn1cnc2ccccc21	/	-1	2	8	4	47*	1	25
O=C(CCl)N1N=C(c2cccs2)CC1c1ccco1 (configuration not stated)	8	91*	-18	16	41	19	/	/	Mdm2 MdmX conf=103*
O=C(c1ccc(-c2ccccc2)cc1)c1ccccc1C(=O)N1CCOCC1	24	-6	-11	-14	-23	-22	/	/
CC1=C(C(=O)OCc2ccc3c(c2)OCO3)C(c2ccc(F)cc2)NC(=O)N1 (configuration not stated)	-27	25	-32	86*	55*	23	/	/	Mdm2 MdmX conf=97*
Cc1cc(NC(=O)Nc2cccc([N+](=O)[O-])c2)no1	17	0	9	5	-56	-39	/	/
Cc1ccoc1C(=O)Nc1ccc(CC(=O)O)cc1	38	29	-5	6	-23	88*	94*	51*
COc1cc(SC)ccc1C(=O)Nc1ccc(C)cc1	23	25	-31	3	-250	-230	/	/
Cc1ccc(S(=O)(=O)N2CCCCC2)cc1NC(=O)Cn1ncc(Cl)c(Cl)c1=O	/	96*	-89*	104*	109*	94*	99*	104*	Mdm2 MdmX conf=103*
CCN(CC)c1ccc(/C=N/NC(=O)c2cccc(S(=O)(=O)N3CCOCC3)c2)c(O)c1	29	22	-17	4	38	10	/	/	Mdm2 MdmX conf=91*
O=c1[nH][nH]c2c1[C@H](c1ccccc1)O[C@H](C1CCCCC1)C2	/	-15	/	/	/	-5	/	/
O=C(Nc1nc2ccc(S(=O)(=O)N3CCCC3)cc2s1)c1ccccn1	7	17	20	-6	-119	-96	/	/
O=C(O)c1cccc(-c2nc3ccccc3[nH]2)c1	22	46	-5	1	55*	69*	55*	-72
CN(C)c1ccc(C(=O)N/N=C/c2cc(Br)cc(Br)c2O)cc1	6	18	4	16	59*	3	/	/	Mdm2 MdmX conf=89*
C=CCn1c(O)c(/C=C2\C=NN=C2c2ccccc2)sc1=S	7	8	8	29	21	-15	/	/
Brc1cccc(-c2nc3c4ccccc4ccn3c2Cc2ccsc2)c1	/	34	12	-45	-131	-240	/	/
CCCc1nnc(NC(=O)c2nc(S(=O)(=O)Cc3cccc(C)c3)ncc2Cl)s1	/	45	-90*	94*	109*	69*	22	106*
CCOc1ccc(-n2cnc3scc(-c4ccc(OC)c(OC)c4)c3c2=O)cc1	14	1	0	13	17	41*	15	26
CC(C)(C)c1ccc(C(=O)NCCOc2ccccc2)cc1	/	15	-1	7	-35	6	/	/
O=C(Cc1csc(NC(=O)c2ccccc2)n1)NO	11	11	-10	22	-7	-8	/	/
COc1ccccc1N=NNc1ccc(S(=O)(=O)NC(C)=O)cc1	/	-5	6	-5	-11	-56	/	/
O=C(NN=Cc1c(O)ccc2ccccc12)c1ccc2c(c1)OCO2	/	34	-14	4	15	-65	/	/	Mdm2 MdmX conf=88*
CC(=O)Nc1ccc(NC(=O)c2ccc(-c3ccnn3C)c3ccoc23)cc1	/	-1	-3	5	-80	61*	86*	34
O=CNc1cc(-c2ccccc2)cn2c(-c3ccc(F)c(Cl)c3)cnc12	/	-18	-16	0	10	-13	/	/
CC(=O)Nc1cccc(C(=O)Nc2cc(C(F)(F)F)ccc2-n2cncn2)c1	/	-11	-4	-13	12	16	/	/
SMILES	PPC-1+TRAIL kill	C8 TRAIL sens	KKLEB cytotox	CF NFkB block	Peg3 prom inh	HIF-2a inh	HIF-2a conf	HIF-1a cs	others
Cc1ccc(CN2CCN(CCCn3cnc4c(OCc5ccccc5)ncnc43)CC2)cc1	/	12	-14	-2	-8	-36	/	/
O=C(Cc1cccc2ccccc12)Nc1ccc(-c2cc3ccccc3oc2=O)cc1	7	13	-13	22	13	53*	68*	52*
O=C(CSc1ccc2nnc(CCNC(=O)c3ccccc3)n2n1)NCCc1ccccc1	/	-11	-8	6	20	17	/	/
Cc1ccc2sc(N(CCCN(C)C)C(=O)CCS(=O)(=O)c3ccccc3)nc2c1C	/	51*	-81*	92*	108*	88*	24	77*
O=[N+]([O-])c1cnc(Sc2ccncn2)s1	19	18	-14	75*	110*	95*	/	/	Mdm2 MdmX conf=102*
CC(=O)Nc1nc(-c2ccc3c(c2)CCN3C(=O)C2CC2)c(C)s1	/	16	6	-21	-15	-63	/	/	Mdm2 MdmX conf=97*
CC(C)(C)OC(=O)NCc1ccc(NC(=O)c2nc[nH]c2C(=O)NCCN(CCNC(=O)c2[nH]cnc2C(=O)Nc2ccc(CNC(=O)OC(C)(C)C)cc2)CCNC(=O)c2[nH]cnc2C(=O)Nc2ccc(CNC(=O)OC(C)(C)C)cc2)cc1	/	-3	3	-25	9	15	/	/
C[C@@H]1CN([C@@H](C)CO)S(=O)(=O)c2ccc(Br)cc2O[C@H]1CN(C)C(=O)c1ccccc1	/	-21	7	-1	4	4	/	/
COc1ccc(N2CCN(CCNC(=O)c3ccc4c(c3)[nH]c(=S)n3c5ccccc5nc43)CC2)cc1	12	21	-1	-10	84*	31	/	/	Mdm2 MdmX conf=99*
Nc1ccc(C(=O)N/N=C\c2ccc(OC(=O)c3ccccc3Cl)cc2)cc1	/	11	-1	-23	-1	-22	/	/
Cc1cc(C)c2sc(N(CCCN(C)C)C(=O)c3ccc(S(=O)(=O)N4CCc5ccccc5C4)cc3)nc2c1	/	92*	-78*	48	96*	63*	57*	100*
CC(=O)Nc1ccc(OS(=O)(=O)c2ccc(C)cc2C)cc1	14	6	-16	0	7	80*	88*	34
COc1ccc(-c2ccc(SCC(=O)Nc3cccc(C(C)=O)c3)nn2)cc1OC	25	26	-12	10	-58	-146	/	/
COc1ccc(S(N)(=O)=O)cc1C(=O)OCC(=O)N1CCCC(C)C1 (configuration not stated)	/	-1	8	15	15	7	/	/
O=C(Nc1cccc(C(=O)N2CCOCC2)c1)C1CCCC1	/	-1	-1	14	-11	-3	/	/
Cc1ccc(NC(=O)Cn2nc(C(=O)O)c3ccccc3c2=O)cc1S(=O)(=O)N1CCCCCC1	/	-12	7	0	-2	11	/	/
